A short description of experiment [1]: NCI Yeast Anticancer Drug Screen. Data for the rad50 strain (AID 155).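 Also: 0% = growth of vehicle-only cultures of the same strain.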 The note with it: S. cerevisiae rad50 strain growth inhibition, stronger effect = higher value. An outline of the steps: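 Inhibition values express reduced yeast growth in compound-treated cultures relative to vehicle-treated controls.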
Experiment [2] is described as follows: NCI Yeast Anticancer Drug Screen. Data for the mec2-1 strain (AID 157). The note with it: S. cerevisiae mec2-1 strain, stronger effect = higher value. An outline of the steps: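 Mutant yeast (mec2-1) grown with compound; growth inhibition relative to vehicle control reported.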
A short description of experiment [3]: NCI Yeast Anticancer Drug Screen. Data for the sgs1 mgt1 strain (AID 161).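 Also: 0% = growth of cultures given vehicle only.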 The note with it: S. cerevisiae sgs1 mgt1 strain, stronger effect = higher value. An outline of the steps:
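Compounds are added to genetically altered yeast, and growth is compared with cultures given vehicle alone to give percent inhibition.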

A short description of experiment [4]: NCI Yeast Anticancer Drug Screen. Data for the cln2 rad14 strain (AID 165).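 Also: 0% = growth equal to vehicle treated cultures.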 Particulars: S. cerevisiae cln2 rad14 strain, stronger effect = higher value. An outline of the steps: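 Readout is yeast growth inhibition versus vehicle-treated controls, using a strain with cln2 and rad14 alterations exposed to compound.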
The nature of experiment [5]: NCI Yeast Anticancer Drug Screen. Data for the bub3 strain (AID 167). The note with it: S. cerevisiae bub3 mutant strain, stronger effect = higher value. An outline of the steps: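 Steps: expose the mutant yeast strain to compound; grow alongside vehicle-treated cultures; measure growth; express inhibition against the vehicle cultures.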
Experiment [6] is described as follows: NCI Yeast Anticancer Drug Screen. Data for the mlh1 rad18 strain (AID 175). The note with it: S. cerevisiae mlh1 rad18 strain growth inhibition, stronger effect = higher value. An outline of the steps: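 Genetically defined yeast (DNA repair-deficient) exposed to compounds; growth inhibition determined relative to vehicle.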
Setting [7] is: at 5.0 µM (retest, dose inferred, filed as 0.5).
Setting [8] is: at 50.0 µM (retest, dose inferred, filed as 5.0).

Structures are written as SMILES. This is part of a sample that, as a whole, favours compounds with a hit. Of some 79,000 tested, about 15% had one in any assay. Values without a mark were called inactive. Calls of active or inactive are those of the source. Rule as the data show it: active = growth inhibition above about 70%; inactive = the rest.

As to `Cc1cc(C[P+](c2ccccc2)(c2ccccc2)c2ccccc2)c(C)cc1C[P+](c1ccccc1)(c1ccccc1)c1ccccc1`, the growth inhibition in experiment [1] (setting [7]) is 4%; in experiment [1] (setting [8]) it was 66%; in experiment [1] (at 50.0 µM), 95.1% (active); in experiment [2] (setting [7]) it was -9%; in experiment [2] (setting [8]) it was 49%; in experiment [2] (at 50.0 µM), 96.7% (active). The growth inhibition is 1% in experiment [3] (setting [7]); 61% in experiment [3] (setting [8]); 91.6% (active) in experiment [3] (at 50.0 µM); 3% in experiment [4] (setting [7]); 32% in experiment [4] (setting [8]); 82.5% (active) in experiment [4] (at 50.0 µM). The growth inhibition in experiment [5] (setting [7]) is 3%; in experiment [5] (setting [8]), 66%; in experiment [5] (at 50.0 µM) it was 92.1% (active); in experiment [6] (setting [7]), 1%; in experiment [6] (setting [8]), 86% (active); in experiment [6] (at 50.0 µM), 94.5% (active).

Consider `Cc1cc(NC(=S)SCc2ccc3c(c2)OCO3)ccc1Br`, for which the growth inhibition in experiment [1] (setting [7]) was 38%; in experiment [1] (setting [8]) it was 98% (active); in experiment [1] (at 50.0 µM), 89.7% (active); in experiment [2] (setting [7]) it was 28%; in experiment [2] (setting [8]), 98% (active); in experiment [2] (at 50.0 µM), 91.6% (active). For the same compound, the growth inhibition is 54% in experiment [3] (setting [7]); 98% (active) in experiment [3] (setting [8]); 91.2% (active) in experiment [3] (at 50.0 µM); 40% in experiment [4] (setting [7]); 99% (active) in experiment [4] (setting [8]); 87.2% (active) in experiment [4] (at 50.0 µM). Besides, the growth inhibition was 49% in experiment [5] (setting [7]); 98% (active) in experiment [5] (setting [8]); 91.2% (active) in experiment [5] (at 50.0 µM); 34% in experiment [6] (setting [7]); 98% (active) in experiment [6] (setting [8]); 89.7% (active) in experiment [6] (at 50.0 µM).

On to `CCC[CH2][Sn]([CH2]CCC)([O]N(C)C(=O)c1ccc(Br)cc1)[O]N(C)C(=O)c1ccc(Br)cc1`, for which the growth inhibition was 63% in experiment [1] (setting [7]); 98% (active) in experiment [1] (setting [8]); 89.5% (active) in experiment [1] (at 50.0 µM); 87% (active) in experiment [2] (setting [7]); 99% (active) in experiment [2] (setting [8]); 90.2% (active) in experiment [2] (at 50.0 µM). The growth inhibition in experiment [3] (setting [7]) is 33%; in experiment [3] (setting [8]), 95% (active); in experiment [3] (at 50.0 µM) it was 92.8% (active); in experiment [4] (setting [7]), 27%; in experiment [4] (setting [8]), 98% (active); in experiment [4] (at 50.0 µM), 90.7% (active). Besides, the growth inhibition in experiment [5] (setting [7]) is 37%; in experiment [5] (setting [8]) it was 97% (active); in experiment [5] (at 50.0 µM), 90.7% (active); in experiment [6] (setting [7]), 90% (active); in experiment [6] (setting [8]) it was 98% (active); in experiment [6] (at 50.0 µM), 90.5% (active).

`Cc1cc(O)c(O)cc1C/C=C/c1ccccc1`: the growth inhibition is -1% in experiment [1] (setting [7]); 92% (active) in experiment [1] (setting [8]); 53.2% in experiment [1] (at 50.0 µM); 1% in experiment [2] (setting [7]); 97% (active) in experiment [2] (setting [8]); 26.7% in experiment [2] (at 50.0 µM). For the same compound, the growth inhibition was 5% in experiment [3] (setting [7]); 97% (active) in experiment [3] (setting [8]); 51.5% in experiment [3] (at 50.0 µM); -5% in experiment [4] (setting [7]); 82% (active) in experiment [4] (setting [8]); 42.5% in experiment [4] (at 50.0 µM). The growth inhibition is 0% in experiment [5] (setting [7]); 96% (active) in experiment [5] (setting [8]); 53.2% in experiment [5] (at 50.0 µM); -10% in experiment [6] (setting [7]); 96% (active) in experiment [6] (setting [8]); 40.6% in experiment [6] (at 50.0 µM).

As to `CCOC(=O)CSC(=S)Nc1ccc(Cl)cc1`, the growth inhibition in experiment [1] (setting [7]) was 0%; in experiment [1] (setting [8]), 88% (active); in experiment [1] (at 50.0 µM), 88.9% (active); in experiment [2] (setting [7]), -2%; in experiment [2] (setting [8]), 91% (active); in experiment [2] (at 50.0 µM) it was 21.1%. For the same compound, the growth inhibition in experiment [3] (setting [7]) was 5%; in experiment [3] (setting [8]) it was 95% (active); in experiment [3] (at 50.0 µM), 87.5% (active); in experiment [4] (setting [7]), -5%; in experiment [4] (setting [8]), 36%; in experiment [4] (at 50.0 µM), -26.8%. In addition, the growth inhibition in experiment [5] (setting [7]) was -9%; in experiment [5] (setting [8]), 61%; in experiment [5] (at 50.0 µM), 50.5%; in experiment [6] (setting [7]), 6%; in experiment [6] (setting [8]), 98% (active); in experiment [6] (at 50.0 µM) it was 93.7% (active).

For the compound `O=[N+]([O-])c1ccc(/C=N/O)o1`, the growth inhibition is 20% in experiment [1] (setting [7]); 98% (active) in experiment [1] (setting [8]); 98.2% (active) in experiment [1] (at 50.0 µM); 6% in experiment [2] (setting [7]); 99% (active) in experiment [2] (setting [8]); 99.5% (active) in experiment [2] (at 50.0 µM). For the same compound, the growth inhibition was 5% in experiment [3] (setting [7]); 99% (active) in experiment [3] (setting [8]); 99.2% (active) in experiment [3] (at 50.0 µM); 49% in experiment [4] (setting [7]); 98% (active) in experiment [4] (setting [8]); 89% (active) in experiment [4] (at 50.0 µM). Further, the growth inhibition is 13% in experiment [5] (setting [7]); 99% (active) in experiment [5] (setting [8]); 99.6% (active) in experiment [5] (at 50.0 µM); 44% in experiment [6] (setting [7]); 99% (active) in experiment [6] (setting [8]); 99% (active) in experiment [6] (at 50.0 µM).

As to `CC(=O)/C(=C\c1cccc(Cl)c1)C(=O)CCN(C)C`, the growth inhibition in experiment [1] (setting [7]) was 24%; in experiment [1] (setting [8]), 29%; in experiment [1] (at 50.0 µM) it was 14.8%; in experiment [2] (setting [7]), 20%; in experiment [2] (setting [8]), 33%; in experiment [2] (at 50.0 µM), 28.8%. The growth inhibition in experiment [3] (setting [7]) is 20%; in experiment [3] (setting [8]), 29%; in experiment [3] (at 50.0 µM) it was 50.5%; in experiment [4] (setting [7]) it was 25%; in experiment [4] (setting [8]) it was 29%; in experiment [4] (at 50.0 µM), 21.4%. The growth inhibition in experiment [5] (setting [7]) was 13%; in experiment [5] (setting [8]), 34%; in experiment [5] (at 50.0 µM), 4.4%; in experiment [6] (setting [7]), 23%; in experiment [6] (setting [8]), 40%; in experiment [6] (at 50.0 µM), 25.1%.

In the case of `c1ccc(C(CNCCN2CCCCCC2)C2CCCCC2)cc1` (configuration not stated), the growth inhibition in experiment [1] (setting [7]) is 21%; in experiment [1] (setting [8]) it was 12%; in experiment [1] (at 50.0 µM), 82.5% (active); in experiment [2] (setting [7]) it was 13%; in experiment [2] (setting [8]), 22%; in experiment [2] (at 50.0 µM), 44.6%. The growth inhibition was 26% in experiment [3] (setting [7]); -9% in experiment [3] (setting [8]); 89.8% (active) in experiment [3] (at 50.0 µM); 10% in experiment [4] (setting [7]); 16% in experiment [4] (setting [8]); 74.7% (active) in experiment [4] (at 50.0 µM). Also, the results for the growth inhibition in experiment [5] (setting [7]), in experiment [5] (setting [8]) and in experiment [5] (at 50.0 µM) were 22%, 20% and 66.5%, respectively.

Take `CCCCCCCCCCNC(=O)C[n+]1cccc(C(=O)NCc2ccccc2)c1`: the growth inhibition in experiment [1] (setting [7]) is 8%; in experiment [1] (setting [8]) it was 99% (active); in experiment [1] (at 50.0 µM), 99.5% (active); in experiment [2] (setting [7]), -1%; in experiment [2] (setting [8]), 100% (active); in experiment [2] (at 50.0 µM), 99.7% (active). Also, the growth inhibition in experiment [3] (setting [7]) was 5%; in experiment [3] (setting [8]), 100% (active); in experiment [3] (at 50.0 µM) it was 99.5% (active); in experiment [4] (setting [7]), 14%; in experiment [4] (setting [8]) it was 99% (active); in experiment [4] (at 50.0 µM) it was 98.8% (active). In addition, the growth inhibition is 8% in experiment [5] (setting [7]); 99% (active) in experiment [5] (setting [8]); 99.4% (active) in experiment [5] (at 50.0 µM); 11% in experiment [6] (setting [7]); 99% (active) in experiment [6] (setting [8]); 99.5% (active) in experiment [6] (at 50.0 µM).

In the case of `N#CC(C(=O)CCCC(=O)Nc1ccc(Cl)cc1)c1ccccc1Cl` (configuration not stated), the growth inhibition in experiment [1] (setting [7]) is 2%; in experiment [1] (setting [8]), 0%; in experiment [1] (at 50.0 µM) it was 96.8% (active); in experiment [2] (setting [7]), -1%; in experiment [2] (setting [8]), 6%; in experiment [2] (at 50.0 µM), 98% (active). Moreover, the growth inhibition in experiment [3] (setting [7]) is 9%; in experiment [3] (setting [8]), 4%; in experiment [3] (at 50.0 µM), 99% (active); in experiment [4] (setting [7]), -2%; in experiment [4] (setting [8]), 1%; in experiment [4] (at 50.0 µM), 93.9% (active). Further, the growth inhibition in experiment [5] (setting [7]) is 1%; in experiment [5] (setting [8]), 30%; in experiment [5] (at 50.0 µM), 99% (active); in experiment [6] (setting [7]), -2%; in experiment [6] (setting [8]), 4%; in experiment [6] (at 50.0 µM), 96.7% (active).

The record behind these values is PubChem BioAssay (NCI).
